# Article PMC4336329 (PLoS ONE, 2015)
# In all, about 310,000 compounds went through this assay and about 14,000 (4.5%) showed an effect of 50% or more. Effects have a minus sign here. For the sample, strong results were picked, then their nearest neighbours and some compounds at random.
# Biological target: human ether-à-go-go-related gene (hERG) potassium channel (human, UniProt Q12809)
# Assay: primary screen, population patch clamp on CHO cells stably expressing hERG; higher = less effect of the substance
# 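Also: peak tail current of the secondary pulse compared with the same well before compound.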
# human ether-à-go-go-related gene (hERG) potassium channel, sequence (Q12809 whole entry, looked up): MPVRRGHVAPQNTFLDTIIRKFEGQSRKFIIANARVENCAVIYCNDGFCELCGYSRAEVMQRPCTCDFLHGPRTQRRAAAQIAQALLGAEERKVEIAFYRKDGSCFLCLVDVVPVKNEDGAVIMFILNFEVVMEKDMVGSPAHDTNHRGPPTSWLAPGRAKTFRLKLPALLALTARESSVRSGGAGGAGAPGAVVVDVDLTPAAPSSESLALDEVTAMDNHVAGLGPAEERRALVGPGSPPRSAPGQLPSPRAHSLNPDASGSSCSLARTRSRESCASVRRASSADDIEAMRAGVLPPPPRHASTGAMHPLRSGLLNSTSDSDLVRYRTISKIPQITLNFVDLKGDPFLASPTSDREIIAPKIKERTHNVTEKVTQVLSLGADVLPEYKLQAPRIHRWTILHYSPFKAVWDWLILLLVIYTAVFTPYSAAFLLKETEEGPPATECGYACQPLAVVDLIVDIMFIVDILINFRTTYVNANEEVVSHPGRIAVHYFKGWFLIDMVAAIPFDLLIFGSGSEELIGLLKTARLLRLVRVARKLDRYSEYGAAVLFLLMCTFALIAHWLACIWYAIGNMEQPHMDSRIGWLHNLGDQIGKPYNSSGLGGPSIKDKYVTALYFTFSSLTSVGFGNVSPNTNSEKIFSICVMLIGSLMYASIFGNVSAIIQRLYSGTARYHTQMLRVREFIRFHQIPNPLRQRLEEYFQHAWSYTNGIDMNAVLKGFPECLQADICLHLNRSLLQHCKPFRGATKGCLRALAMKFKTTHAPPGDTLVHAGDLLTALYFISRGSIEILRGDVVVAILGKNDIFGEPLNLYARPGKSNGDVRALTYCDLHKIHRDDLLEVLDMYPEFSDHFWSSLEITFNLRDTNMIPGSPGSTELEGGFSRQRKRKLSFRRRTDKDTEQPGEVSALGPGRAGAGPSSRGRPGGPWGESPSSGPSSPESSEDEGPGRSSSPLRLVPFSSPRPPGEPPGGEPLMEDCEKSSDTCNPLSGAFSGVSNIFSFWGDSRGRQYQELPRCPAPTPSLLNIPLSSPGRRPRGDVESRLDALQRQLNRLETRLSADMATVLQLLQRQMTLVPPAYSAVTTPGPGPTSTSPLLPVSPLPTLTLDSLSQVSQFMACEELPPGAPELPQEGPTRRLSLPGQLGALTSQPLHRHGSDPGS
row,Structure (SMILES),"hERG current change (%, negative = inhibition) at 10uM [%]"
1,Nc1nc(N)nc(-c2cc(C(F)(F)F)ccc2Cl)n1,11.9
2,O=C(O)c1ccccc1C(=O)NCc1cccnc1,-32.8
3,CCOc1ccccc1-c1nc(CN2CCCN(C(=O)c3ccco3)CC2)c(C)o1,9.83
4,CCc1cccc(C)c1NC(=S)NCc1ccccc1,0.76
5,COc1ccc(S(=O)(=O)N2CCN(c3nc(-c4cccnc4)nc4ccccc34)CC2)cc1,-39
6,Cn1c(=O)[nH]c(=O)c2c1nc(N(CCO)Cc1ccccc1)n2CCCc1ccccc1,-64.6
7,CCOC(=O)C(C)Sc1nnc(Cc2cc(=O)[nH]c(=O)[nH]2)n1-c1cccc(OC)c1 (centres unmarked),0.328
8,CC1CCCN(C(=O)CCc2ccccc2)C1 (centres unmarked),-5.7
9,COc1ccc(-n2ncc3c2CC(C)(C)CC3NC(=O)CCc2c(C)noc2C)cc1 (centres unmarked),-21.7
10,Cl.O=C(/C=C/c1ccccc1)N1CCN(CC(O)COc2ccccc2)CC1 (centres unmarked),-69.7
11,O=C(/C=C/c1ccccc1[N+](=O)[O-])NCC1CCCO1 (centres unmarked),-3.47
12,COc1ccccc1NS(=O)(=O)c1ccc(C(=O)NCC(c2ccccc2OC)N(C)C)cc1 (centres unmarked),-0.121
13,COc1ccc(Cl)cc1NC(=O)CN(C)C(=O)c1ccc2n[nH]nc2c1,-13.8
14,CC(C)CC(NC(=O)CCC(=O)OCC(=O)[C@@]1(O)CCC2[C@@H]3CCC4=CC(=O)C=C[C@]4(C)C3[C@@H](O)C[C@@]21C)C(=O)O (some centres unmarked),0.23
15,COc1cc(OC)cc(C(=O)NCCCNC(=O)c2cccnc2)c1,7.43
16,COC(=O)c1c(SCc2ccc(C#N)cc2)nc(=O)[nH]c1C,-76.9
17,CN1/C(=C\C(=O)CSc2nnc(NCc3ccccc3)s2)C(C)(C)c2ccccc21,-13.1
18,CCCCn1c(O)c(/C(CC)=N/N2CCCCC2c2cccnc2)c(=O)[nH]c1=S (centres unmarked),-27
19,Cc1ccc(C(=O)NCCCNC(=O)c2ccco2)cc1C,14.7
20,CCOC(=O)C1(CCOc2ccccc2)CCN(Cc2nccn2CC)CC1,-58.2
21,CN(C)/C=C/C(=O)c1cnc2sccn2c1=O,5.24
22,Cc1ccc(S(=O)(=O)N(C)c2ccc(OCC(=O)N3CCCC(C(F)(F)F)C3)cc2)cc1 (centres unmarked),-39.9
23,COc1ccc(-c2csc(N(CCCN(C)C)C(=O)c3ccc(Br)cc3)n2)cc1.O=C(O)C(=O)O,-44

row,Structure (SMILES),"hERG current change (%, negative = inhibition) at 10uM [%]"
1,Cc1cccc(C(=O)NCCC(=O)Nc2ccc(C#N)cc2)c1,-0.169
2,Cc1cc(C)c(C(=O)N(C)C2CCCN(Cc3ccccc3F)C2)o1 (centres unmarked),-0.652
3,COCCOC(=O)c1c(N)n(Cc2ccco2)c2nc3ccccc3nc12,-56.7
4,Cc1nnc(NC(=O)CSc2ccc3nnc(-c4ccccn4)n3n2)s1,-9.79
5,O=[N+]([O-])c1cccnc1NCCc1ccccc1,-18.9
6,CNC(=S)N/N=C/c1ccc(N2CCOCC2)s1,51.6
7,CN1CCc2nc(SCCOc3ccccc3)c(C#N)cc2C1,-66.3
8,OCCNc1nc(C2CC2)nc2c1nnn2Cc1ccccc1Cl,-0.392
9,N=c1c(C(=O)NCc2ccco2)cc2c(=O)n3ccccc3nc2n1Cc1ccc(Cl)cc1,-77.1
10,Cc1ccc(C(=O)NCCCn2ccnc2)cc1[N+](=O)[O-],4.53
11,Cc1c(NC(=O)C(C)OC(=O)c2ccc(Cl)nc2)c(=O)n(-c2ccccc2)n1C (centres unmarked),-2.18
12,CC(=O)c1ccc(OCC(C)Oc2ccc(C#N)cc2)cc1 (centres unmarked),-62.8
13,Cc1ccc(S(=O)(=O)CCC(=O)OCC(=O)c2c[nH]c3ccccc23)cc1,-8.93
14,COC(=O)C1N2C(=O)[C@@H](NC(=O)COc3ccccc3)[C@H]2SC1(C)C (some centres unmarked),-4.31
15,COc1ccc2oc(C)c(C(=O)NN)c2c1,-1.4
16,Cl.c1ccc(CCn2nnnc2C(c2cccs2)N2CCN(Cc3ccc4c(c3)OCO4)CC2)cc1 (centres unmarked),-24.1
17,CC(=O)NCCc1nc2cc(NC(=O)c3ccc(F)cc3)ccc2n1C,9.6
18,COc1cc(/C=C/c2cc[n+](C)cc2)ccc1OCC(=O)Nc1ccc(Cl)c(Cl)c1.[I-],-5.84
19,CCOc1cccc(CN2CCC(n3nccc3NC(=O)CCCc3ccccc3)CC2)c1,-27.5
20,COCc1ccc(CN2CCCC(CCC(=O)NCc3ccc(C)o3)C2)o1 (centres unmarked),-16.7
21,Cc1ccc(C)c(NS(=O)(=O)c2cc3c4c(c2)CC(=O)N4CCC3)c1,4.86
22,CCCCC/C=C/C1=CC(=O)C[C@H](c2ccc(Cl)cc2)C1,-47.4
23,Cc1cc(Nc2ccc(O)cc2)ccc1N,14.1

row,Structure (SMILES),"hERG current change (%, negative = inhibition) at 10uM [%]"
1,CCOc1ccc2oc(C(=O)NCC(C)(C)CN(C)C)c(C)c2c1.Cl,-54.5
2,CCn1ncc(-c2csc(N)n2)c1C,0.511
3,CCN(CC)c1ccc2c(C)c(CN3CCOCC3)c(=O)oc2c1,-11.1
4,Cc1ccc(C)c(Cn2c(=O)c3c(nc4n3CCN4Cc3ccco3)n(C)c2=O)c1,-3.76
5,Cc1cc(S(=O)(=O)Nc2ccc(C(=O)N3CCN(C(=O)c4ccco4)CC3)cc2)ccc1F,-64.4
6,CCn1c(SCC(=O)NCCc2ccc(F)cc2)nnc1-c1cccs1,-61.9
7,C=CCn1c(SCC(=O)N(CC)C2CCS(=O)(=O)C2)nnc1-c1ccccc1 (centres unmarked),-2.7
8,O=c1[nH]c(Nc2ccccc2Cl)cc2ccccc12,10.9
9,Cc1nn(C)c(C)c1CNC(=O)Nc1cccc(Cl)c1,6.93
10,COC(=O)CNC(=O)CNC(=O)Nc1ccccc1Cl,9.2
11,CCOC(=O)N1CCN(C(=O)/C(=C/c2cccc3ccccc23)NC(=O)c2ccc(OC)cc2)CC1,-50.9
12,Cn1c(=O)cc(SCC(=O)NCCCN2CCOCC2)c2ccccc21,-2.51
13,CCN(CC)c1ccc(C(=O)c2ccccc2C(=O)O)c(O)c1,3.8
14,COc1cccc(CN2CCN(Cc3cc4ccccc4[nH]3)CC2CCO)c1 (centres unmarked),-59.7
15,CCOC(=O)N1CCN(C(=O)c2cc3c(s2)-c2c(C)cccc2OC3)CC1,-15.5
16,O=c1cc(CSc2ccc(Cl)cc2)nc(-c2ccccn2)[nH]1,-0.0469
17,CCN(/C(N)=N/c1nc(C)cc(C)n1)c1ccccc1,-6.01
18,CCn1c2c(c3cc(OCC(C)C)ccc31)CCCC2=O,6.13
19,Fc1ccc(CNCc2cccc(Br)c2)cc1,13.9
20,CCn1c(NC(=O)c2ccc(F)cc2)c2ccccc2nc1=O,-11.7
21,O=c1c2cc(NC(=S)N3CCCCC3)ccc2nc2n1CCCCC2,-55.7
22,O=[N+]([O-])c1ccccc1/C=C/CN1CCCCC1,-6.44
23,CN(C)C(=O)c1cc(C(=O)c2ccc(F)cc2F)c[nH]1,14.6

row,Structure (SMILES),"hERG current change (%, negative = inhibition) at 10uM [%]"
1,CCOc1cc(CN2CCC(n3nccc3NC(=O)C3CC3)CC2)ccc1O,-22
2,COC(=O)c1cc(S(=O)(=O)NCCc2ccccc2)c[nH]1,5.93
3,COc1ccc([C@H]2/C=C\CN(S(=O)(=O)c3ccc4ccccc4c3)[C@@H](C)C(=O)N2Cc2ccc(F)cc2)cc1,6.43
4,CCOC(=O)C(NC(C)=O)(Nc1ccc(F)cc1)C(F)(F)F (centres unmarked),-3.72
5,CCOc1ccc2oc(C(=O)NCc3nc4ccccc4[nH]3)c(C)c2c1,10.3
6,O=C(NCC1CCCO1)C(c1ccncc1)N(Cc1ccc(F)cc1)C(=O)CN1C(=O)c2ccccc2S1(=O)=O (centres unmarked),-58.3
7,C=CCn1cccc(C(=O)Nc2ccc(F)cc2)c1=O,-24.8
8,C=CCN1C(=O)C(Cc2ccccc2)SC1=Nc1ccc(C(=O)O)cc1 (centres unmarked),-3.37
9,CN(CC(=O)Nc1ccccc1C(F)(F)F)C(=O)COc1ncnc2ccccc12,1.42
10,NC(=S)N/N=C\c1c(OCc2ccccc2Cl)ccc2ccccc12,-2.61
11,COc1ccccc1CNC(=O)COC(=O)c1cc(C)oc1C,0.456
12,COc1ccc(NC(=O)CN(C)C2CCCCC2)cc1Cl,-55
13,Cc1ccc(C(C)C)c(OCCCN2CCc3ccccc3C2)c1.Cl,-70.1
14,O=C(/C=C/c1cccc(Cl)c1)NCCN1CCOCC1,-14.7
15,O=C(c1cnn2ccccc12)N1CCc2ccccc21,0.772
16,CCOc1ccc(NC(=O)COc2ccc3c(c2)CCC3)cc1OC,3.04
17,CN1CC2(C(=O)c3ccccc3)CN(C)CC(C(=O)c3ccccc3)(C1)C2,-53
18,Cl.c1ccc(Cn2nnnc2CN2CCCC2)cc1,2.31
19,Cn1cccc1-c1nc2ccc(NC(=O)c3ccccc3)cc2[nH]1,-39.3
20,c1ccc(-c2nc(CSc3n[nH]c(-c4cccs4)n3)cs2)cc1,-15.1
